Reference: PubChem BioAssay (NCATS)
Inconclusive results are not listed. Active and inactive are the calls of the source. Calls come from the whole dose curve; as a rule, active = well fitted curve in the direction sought with a large enough effect; inconclusive = small, poorly fitted or top-dose-only effect, or another doubt; inactive = no such curve, though single readings can be large; an effect the other way counts as inactive or inconclusive.

Assays:
[1] = target: Rap guanine nucleotide exchange factor 3 (Homo sapiens) (UniProt O95398); assay: Confirmatory qHTS for antagonist of cAMP-regulated guanine nucleotide exchange factor 3 (EPAC1) (AID 1645880); note: nearly all actives have a fitted effect of over 55% in size; note: potency is the fitted concentration of half-maximal effect
Chain of Rap guanine nucleotide exchange factor 3 (Homo sapiens) (O95398 whole entry, looked up): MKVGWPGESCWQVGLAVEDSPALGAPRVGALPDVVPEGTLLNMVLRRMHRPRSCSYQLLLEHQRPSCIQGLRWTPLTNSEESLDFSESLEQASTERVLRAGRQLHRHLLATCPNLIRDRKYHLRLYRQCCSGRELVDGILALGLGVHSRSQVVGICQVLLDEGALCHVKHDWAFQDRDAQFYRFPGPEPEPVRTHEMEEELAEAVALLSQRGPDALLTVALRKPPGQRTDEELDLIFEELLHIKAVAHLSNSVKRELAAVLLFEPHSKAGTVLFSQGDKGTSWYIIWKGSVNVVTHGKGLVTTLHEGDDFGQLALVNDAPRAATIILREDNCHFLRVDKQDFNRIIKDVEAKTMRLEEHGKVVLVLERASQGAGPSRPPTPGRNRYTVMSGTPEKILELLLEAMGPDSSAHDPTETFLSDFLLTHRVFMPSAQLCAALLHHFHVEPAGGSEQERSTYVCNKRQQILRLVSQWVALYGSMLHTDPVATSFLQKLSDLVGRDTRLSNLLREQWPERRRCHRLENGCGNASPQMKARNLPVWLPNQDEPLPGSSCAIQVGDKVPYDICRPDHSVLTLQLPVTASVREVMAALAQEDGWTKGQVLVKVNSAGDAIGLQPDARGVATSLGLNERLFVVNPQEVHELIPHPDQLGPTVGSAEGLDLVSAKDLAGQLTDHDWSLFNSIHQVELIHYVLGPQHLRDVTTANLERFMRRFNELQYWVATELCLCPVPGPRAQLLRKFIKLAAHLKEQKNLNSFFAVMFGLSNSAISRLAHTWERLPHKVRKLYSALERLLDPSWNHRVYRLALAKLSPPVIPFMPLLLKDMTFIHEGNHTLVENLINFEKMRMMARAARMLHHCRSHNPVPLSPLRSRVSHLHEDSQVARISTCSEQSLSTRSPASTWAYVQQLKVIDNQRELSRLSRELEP
Procedure, shortened: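 Nucleotide exchange uses 100 nM EPAC1, 250 nM RAP1B-BODIPY-GDP and 50 uM GDP, with compounds in a concentration-titration series. After 5 min at room temperature, fluorescence (480 nm ex/540 nm em) is read every 5 min for 30 min. Data are normalized to control ATA and DMSO.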

[2] = target: Rap guanine nucleotide exchange factor 3 (Homo sapiens) (UniProt O95398); assay: Confirmatory qHTS for agonist of cAMP-regulated guanine nucleotide exchange factor 3 (EPAC1) (AID 1645881);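 note: EPAC1 catalysed release of BODIPY-GDP from Rap1B seen as fluorescence loss; 100% = effect of cAMP agonist control; nearly all actives have a fitted effect of over 75% in size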
[3] = target: Rap guanine nucleotide exchange factor 4 (Homo sapiens) (UniProt Q8WZA2); assay: Confirmatory qHTS for agonist of cAMP-regulated guanine nucleotide exchange factor 4 (EPAC2) (AID 1645884);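 note: nucleotide exchange releases bodipy-GDP from Rap1 and this lowers its fluorescence; % is set by controls: 0 for no effect and ±100 for the full control effect; nearly all actives have a fitted effect of over 65% in size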
Chain of Rap guanine nucleotide exchange factor 4 (Homo sapiens) (Q8WZA2 whole entry, looked up): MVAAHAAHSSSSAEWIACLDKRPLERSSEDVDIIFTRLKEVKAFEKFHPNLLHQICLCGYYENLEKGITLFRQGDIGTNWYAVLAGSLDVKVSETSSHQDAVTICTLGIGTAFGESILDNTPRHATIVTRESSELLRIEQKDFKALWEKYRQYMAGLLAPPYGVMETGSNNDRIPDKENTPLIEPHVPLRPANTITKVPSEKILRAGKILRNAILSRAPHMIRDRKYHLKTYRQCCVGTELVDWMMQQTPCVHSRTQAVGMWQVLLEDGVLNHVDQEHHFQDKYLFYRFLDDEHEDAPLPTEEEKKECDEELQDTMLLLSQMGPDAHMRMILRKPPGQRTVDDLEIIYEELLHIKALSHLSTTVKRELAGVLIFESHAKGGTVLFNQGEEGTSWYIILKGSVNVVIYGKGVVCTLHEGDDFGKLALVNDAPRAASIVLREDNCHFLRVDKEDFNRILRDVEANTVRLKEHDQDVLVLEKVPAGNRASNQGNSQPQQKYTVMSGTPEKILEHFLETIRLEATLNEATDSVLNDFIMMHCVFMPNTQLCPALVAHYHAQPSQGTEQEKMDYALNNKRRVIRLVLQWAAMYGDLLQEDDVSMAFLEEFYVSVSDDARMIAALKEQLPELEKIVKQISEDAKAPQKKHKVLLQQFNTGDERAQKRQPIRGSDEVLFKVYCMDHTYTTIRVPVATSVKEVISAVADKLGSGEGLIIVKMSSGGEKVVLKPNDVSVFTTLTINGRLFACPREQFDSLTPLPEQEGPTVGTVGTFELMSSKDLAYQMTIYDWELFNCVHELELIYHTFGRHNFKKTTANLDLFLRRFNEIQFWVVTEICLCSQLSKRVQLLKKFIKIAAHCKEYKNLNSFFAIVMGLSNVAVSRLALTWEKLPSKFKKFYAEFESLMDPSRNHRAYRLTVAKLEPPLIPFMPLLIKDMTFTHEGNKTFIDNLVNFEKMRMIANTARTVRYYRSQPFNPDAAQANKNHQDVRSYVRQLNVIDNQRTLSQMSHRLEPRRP

[4] = target: Rap guanine nucleotide exchange factor 4 (Homo sapiens) (UniProt Q8WZA2); assay: Confirmatory qHTS for antagonist of cAMP-regulated guanine nucleotide exchange factor 4 (EPAC2) (AID 1645885); note: nearly all actives have a fitted effect of over 25% in size; note: potency is the fitted concentration of half-maximal effect
[5] = target: Rap guanine nucleotide exchange factor 3 (Homo sapiens) (UniProt O95398); assay: Counterscreen qHTS for antagonist of cAMP-regulated guanine nucleotide exchange factor 3 (EPAC1) (AID 1645888);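 note: fluorescence loss as bound BODIPY-GDP is released from Rap1B; % of control where 0% means no effect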
Procedure, shortened: (§1)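 Rap1B-BODIPY-GDP 250 nM + GDP 50 uM; cpds 7-pt, final 9.74 nM–152 uM (activator mode) or from 7.32 nM upwards (inhibitor mode); RT; FI 480/540 nm at 5 and 30 min, then ± cAMP, reread.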

[6] = target: Rap guanine nucleotide exchange factor 3 (Homo sapiens) (UniProt O95398); assay: Counterscreen qHTS for agonist of cAMP-regulated guanine nucleotide exchange factor 3 (EPAC1) (AID 1645889); note: % of control where 0% means no effect; nearly all actives have a fitted effect of over 40% in size
Procedure, shortened: as §1

[7] = Viability counterscreen for antagonist of constitutive androstane receptor (CAR) against the NCATS DSHEA and TCM libraries (AID 1794837);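 note: compound exposure lasted 24 h before viability reading; 0% is about no effect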
Procedure, shortened: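 Viability was measured by CellTiter-Fluor fluorescence (405/540 nm, 1 hr) in HepG2-CYP2B6-hCAR cells. Cells were co-treated 24 hr with 48 uM CITCO (final), antagonist mode, and test substances.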

[8] = Viability counterscreen for agonist of constitutive androstane receptor (CAR) against the NCATS DSHEA and TCM libraries (AID 1794838); note: 0% is about no effect
Procedure, shortened: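 Cell viability, from CellTiter-Fluor fluorescence (405/540 nm), was scored after a 24 h, 37C exposure of HepG2 cells carrying CYP2B6 reporter and hCAR to test substances in presence of 0.75 uM PK11195.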

[9] = target: Nuclear receptor subfamily 1 group I member 3 (Homo sapiens) (UniProt Q14994); assay: Primary qHTS for agonist of constitutive androstane receptor (CAR) against the NCATS DSHEA and TCM libraries (AID 1794839);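 note: HepG2 cells expressing human CAR with a CYP2B6 reporter plus PK11195 antagonist; luciferase reporter luminescence read with ONE-Glo; 0% is about no effect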
Procedure, shortened: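 Agonist mode in presence of hCAR antagonist PK11195 (0.75 µM final): test substances, 24 h, 37 °C, on HepG2-CYP2B6-hCAR cells. Same-well readouts: fluorescence viability, then ONE-Glo luminescence; CITCO as reference agonist.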

[10] = HepG2 viability counterscreen (readout 2: ATP content) against the NCATS DSHEA and TCM libraries (AID 1794840); note: 0% is about no effect
Procedure, shortened: (§2)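 Readout 1: cellular protease activity, GF-AFC substrate (25 uM final, 30 min, fluorescence 380/510 nm). Readout 2: ATP content by CellTiter-Glo luminescence after 30 min at RT. Both follow ~24 h exposure of HepG2 cells (1,000/well) to substances.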

[11] = HepG2 viability counterscreen (readout 1: protease activity) against the NCATS DSHEA and TCM libraries (AID 1794841);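 note: cells exposed to compounds for about 24 h before the protease read; 0% is about no effect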
Procedure, shortened: as §2

[12] = target: Cytochrome P450 3A4 (Homo sapiens) (UniProt P08684); assay: qHTS for inhibitors of CYP3A4 against the NCATS DSHEA and TCM libraries (AID 1919971);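 note: % is set by controls: 0 for no effect and ±100 for the full control effect; inhibition lowers luminescence from luciferin made by CYP3A4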
Chain of Cytochrome P450 3A4 (Homo sapiens) (P08684 whole entry, looked up): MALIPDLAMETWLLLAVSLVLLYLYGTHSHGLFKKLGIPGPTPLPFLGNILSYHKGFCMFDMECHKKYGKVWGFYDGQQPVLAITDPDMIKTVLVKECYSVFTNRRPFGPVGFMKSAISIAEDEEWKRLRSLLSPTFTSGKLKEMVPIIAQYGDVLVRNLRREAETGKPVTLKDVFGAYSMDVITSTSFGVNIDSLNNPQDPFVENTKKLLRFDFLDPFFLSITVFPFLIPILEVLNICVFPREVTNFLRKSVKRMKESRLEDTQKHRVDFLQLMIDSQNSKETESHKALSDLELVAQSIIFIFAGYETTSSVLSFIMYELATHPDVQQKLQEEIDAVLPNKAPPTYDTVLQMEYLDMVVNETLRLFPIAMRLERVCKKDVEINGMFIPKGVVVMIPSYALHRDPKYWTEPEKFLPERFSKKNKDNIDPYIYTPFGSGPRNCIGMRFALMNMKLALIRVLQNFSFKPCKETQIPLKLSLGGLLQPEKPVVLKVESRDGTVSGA
Procedure, shortened: (§3)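 Luminescent P450-Glo readout. Enzyme plus pro-luciferin substrate in manufacturer buffer (typically 100 mM KPO4); 15 min RT preincubation; 1x NADPH regenerating system, 30-45 min RT in the dark; detection reagent 30 min.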

[13] = target: Cytochrome P450 2D6 (Homo sapiens) (UniProt P10635); assay: qHTS for inhibitors of CYP2D6 against the NCATS DSHEA and TCM libraries (AID 1919972); note: % is set by controls: 0 for no effect and ±100 for the full control effect
Chain of Cytochrome P450 2D6 (Homo sapiens) (P10635 whole entry, looked up): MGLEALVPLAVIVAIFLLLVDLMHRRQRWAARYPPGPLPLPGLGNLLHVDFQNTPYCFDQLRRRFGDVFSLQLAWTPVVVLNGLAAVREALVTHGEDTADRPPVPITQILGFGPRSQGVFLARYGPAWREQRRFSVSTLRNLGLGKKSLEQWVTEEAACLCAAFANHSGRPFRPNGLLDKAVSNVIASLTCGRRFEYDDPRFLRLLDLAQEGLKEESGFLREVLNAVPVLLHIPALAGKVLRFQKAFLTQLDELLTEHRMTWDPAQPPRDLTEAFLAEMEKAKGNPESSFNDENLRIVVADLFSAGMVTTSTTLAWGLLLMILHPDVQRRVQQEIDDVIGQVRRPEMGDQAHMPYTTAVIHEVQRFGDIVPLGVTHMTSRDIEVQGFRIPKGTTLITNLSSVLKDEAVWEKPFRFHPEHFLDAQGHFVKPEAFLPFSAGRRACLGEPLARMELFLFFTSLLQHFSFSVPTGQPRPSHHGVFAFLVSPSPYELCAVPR
Procedure, shortened: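 Steps: enzyme plus luciferin substrate dispensed; test substances pinned; 15 min RT; 1x NADPH regenerating solution added, 30–45 min RT protected from light; detection reagent, 30 min RT; luminescence measured. Minus-enzyme wells as background.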

[14] = target: Cytochrome P450 2C9 (Homo sapiens) (UniProt P11712); assay: qHTS for inhibitors of CYP2C9 against the NCATS DSHEA and TCM libraries (AID 1919973);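 note: luminogenic pro-luciferin CYP2C9 substrate turned into luciferin with NADPH regeneration; series mostly up to about 34 µM; % is set by controls: 0 for no effect and ±100 for the full control effect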
Chain of Cytochrome P450 2C9 (Homo sapiens) (P11712 whole entry, looked up): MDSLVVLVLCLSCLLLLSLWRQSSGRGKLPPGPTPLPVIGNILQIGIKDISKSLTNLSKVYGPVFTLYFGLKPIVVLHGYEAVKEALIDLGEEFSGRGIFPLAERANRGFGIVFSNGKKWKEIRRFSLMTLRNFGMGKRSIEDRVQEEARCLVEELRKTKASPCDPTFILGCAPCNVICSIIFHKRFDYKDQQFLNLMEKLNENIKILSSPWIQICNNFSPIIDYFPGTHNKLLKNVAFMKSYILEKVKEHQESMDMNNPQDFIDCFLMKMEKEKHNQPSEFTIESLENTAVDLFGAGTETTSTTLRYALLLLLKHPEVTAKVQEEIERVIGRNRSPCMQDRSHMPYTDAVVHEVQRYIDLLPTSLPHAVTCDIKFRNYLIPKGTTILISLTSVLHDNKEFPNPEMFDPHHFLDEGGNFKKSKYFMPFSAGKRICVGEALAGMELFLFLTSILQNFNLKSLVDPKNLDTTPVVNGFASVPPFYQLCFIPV
Procedure, shortened: as §3

[15] = target: Cytochrome P450 2C19 (Homo sapiens) (UniProt P33261); assay: qHTS for inhibitors of CYP2C19 against the NCATS DSHEA and TCM libraries (AID 1919974);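 note: luminescence from luciferin released by CYP2C19 oxidation of a pro-luciferin substrate; % is set by controls: 0 for no effect and ±100 for the full control effect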
Chain of Cytochrome P450 2C19 (Homo sapiens) (P33261 whole entry, looked up): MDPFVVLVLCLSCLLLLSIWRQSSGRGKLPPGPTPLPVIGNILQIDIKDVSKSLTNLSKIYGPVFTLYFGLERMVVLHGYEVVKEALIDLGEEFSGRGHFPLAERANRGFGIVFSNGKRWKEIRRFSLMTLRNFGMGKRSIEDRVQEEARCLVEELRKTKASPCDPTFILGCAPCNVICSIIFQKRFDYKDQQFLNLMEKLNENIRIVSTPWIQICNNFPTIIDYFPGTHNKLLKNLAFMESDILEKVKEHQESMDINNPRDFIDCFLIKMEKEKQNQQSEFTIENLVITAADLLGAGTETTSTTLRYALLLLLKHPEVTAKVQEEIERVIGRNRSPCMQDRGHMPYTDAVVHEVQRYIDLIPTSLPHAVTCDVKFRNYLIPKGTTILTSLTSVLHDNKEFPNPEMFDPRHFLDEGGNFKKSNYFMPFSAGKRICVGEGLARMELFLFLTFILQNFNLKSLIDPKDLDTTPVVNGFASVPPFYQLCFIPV
Procedure, shortened: as §3

[16] = KB-3-1 P-gp reporter qHTS against the NCATS DSHEA and TCM libraries (AID 1919975); note: 0% is about no effect
Procedure, shortened: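 Cell viability by CellTiter-Glo luminescence following ~72 h compound exposure (concentration-response). Uses parental, non-P-gp-overexpressing KB-3-1 line, 500 cells/well in DMEM/10% FBS, attached ~4 h before dosing.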

[17] = target: Cytochrome P450 1A2 (Homo sapiens) (UniProt P05177); assay: qHTS for inhibitors of CYPIA2 against the NCATS DSHEA and TCM libraries (AID 1919976);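 note: light from luciferin formed by CYP1A2 from a pro-luciferin substrate; series mostly up to about 37 µM; % is set by controls: 0 for no effect and ±100 for the full control effect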
Chain of Cytochrome P450 1A2 (Homo sapiens) (P05177 whole entry, looked up): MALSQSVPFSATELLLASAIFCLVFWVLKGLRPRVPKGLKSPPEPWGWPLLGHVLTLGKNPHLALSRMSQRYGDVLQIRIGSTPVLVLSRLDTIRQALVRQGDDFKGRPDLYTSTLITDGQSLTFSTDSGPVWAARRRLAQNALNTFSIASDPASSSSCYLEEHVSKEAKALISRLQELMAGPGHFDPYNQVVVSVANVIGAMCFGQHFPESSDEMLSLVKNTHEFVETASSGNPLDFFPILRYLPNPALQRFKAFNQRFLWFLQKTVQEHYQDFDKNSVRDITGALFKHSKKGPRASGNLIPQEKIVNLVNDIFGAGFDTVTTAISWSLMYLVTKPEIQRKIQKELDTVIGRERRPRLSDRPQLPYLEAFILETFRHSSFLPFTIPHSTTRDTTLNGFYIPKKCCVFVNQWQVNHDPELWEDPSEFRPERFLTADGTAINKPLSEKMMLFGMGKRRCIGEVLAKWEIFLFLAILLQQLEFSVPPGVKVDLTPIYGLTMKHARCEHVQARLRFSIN
Procedure, shortened: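 Human CYP1A2 with its pro-luciferin substrate in supplier buffer (typically 100 mM KPO4) was pre-incubated with compounds 15 min at RT. Reaction was started with 1x NADPH regeneration solution and run 30-45 min at RT in the dark, then luminescence was read after P450-Glo detection reagent (30 min RT).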

[18] = qHTS Counterscreen for compound interference against the NCATS DSHEA and TCM libraries (AID 1919978); settings: firefly luciferase detection reagent interference, luminescence;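 note: compounds preincubated with 1 µM D-luciferin or buffer before detection reagent; % of control where 0% means no effect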
Procedure, shortened: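 With 1 uM D-luciferin or phosphate buffer only, compounds at final 19.5 nM–39.8 uM were incubated for 15 min at room temperature. Luciferase detection reagent was then added, and luminescence was measured after a further 30 min at room temperature.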

[19] = Dual reporter qHTS for agonist of Pregnane X Receptor (hPXR) against the NCATS DSHEA and TCM libraries: Fluorescence readout (AID 1920058); note: 0% is about no effect
Procedure, shortened: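 hPXR-Luc HepG2 cells (2000/well) in phenol red-free medium with charcoal-stripped FBS attached for 5 h, then were exposed to compounds for about 24 h at 37 °C. Viability was read by CellTiter-Fluor fluorescence (Ex/Em 405/540 nm) after 1 h.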

[20] = target: Nuclear receptor subfamily 1 group I member 2 (Homo sapiens) (UniProt O75469); assay: Dual reporter qHTS for agonist of Pregnane X Receptor (hPXR) against the NCATS DSHEA and TCM libraries: Luminescence readout (AID 1920059); note: 0% is about no effect
Chain of Nuclear receptor subfamily 1 group I member 2 (Homo sapiens) (O75469 whole entry, looked up): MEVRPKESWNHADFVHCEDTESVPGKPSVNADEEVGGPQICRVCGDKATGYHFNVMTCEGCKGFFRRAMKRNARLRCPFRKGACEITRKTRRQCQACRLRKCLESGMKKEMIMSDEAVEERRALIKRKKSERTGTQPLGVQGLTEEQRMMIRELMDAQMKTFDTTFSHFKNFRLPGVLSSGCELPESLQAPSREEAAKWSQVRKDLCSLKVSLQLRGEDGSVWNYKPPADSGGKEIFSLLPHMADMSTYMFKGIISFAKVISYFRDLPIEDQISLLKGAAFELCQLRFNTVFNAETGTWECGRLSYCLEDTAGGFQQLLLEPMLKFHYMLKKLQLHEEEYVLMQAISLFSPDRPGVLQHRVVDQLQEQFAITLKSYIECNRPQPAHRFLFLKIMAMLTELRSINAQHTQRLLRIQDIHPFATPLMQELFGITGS
Procedure, shortened: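 Luminescent PXR reporter read (ONE-Glo) after a CellTiter-Fluor viability read, following 24 h, 37C treatment of HepG2 cells stably carrying hPXR-Luc.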

[21] = target: Nuclear receptor subfamily 1 group I member 2 (Homo sapiens) (UniProt O75469); assay: Dual reporter qHTS for antagonist of Pregnane X Receptor (hPXR) against the NCATS DSHEA and TCM libraries: Luminescence Readout (AID 1920060);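 note: HepG2 cells carrying hPXR luciferase reporter stimulated with rifampicin at 2 µM; 0% is about no effect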
Procedure, shortened: (§4)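 HepG2 hPXR-Luc, 2000 cells/well, charcoal-stripped FBS medium; 5 h attach; RIF 2 uM final; 24 h 37C/5% CO2; CellTiter-Fluor 1 h, fluor 405/540; ONE-Glo 30 min RT, lum.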

[22] = Dual reporter qHTS for antagonist of Pregnane X Receptor (hPXR) against the NCATS DSHEA and TCM libraries: Fluorescence Readout (AID 1920061); note: 0% is about no effect
Procedure, shortened: as §4

Cc1ccccc1OCCC(=O)OCC(=O)N1CCN(S(=O)(=O)c2ccc(Cl)cc2)CC1
inactive: Potency [1] | Potency [2] | activation [3] 7.52% [at 17.1 µM, percent relative to cAMP agonist control] | Potency [4] | activity change, negative = inhibition [5] -4.15% [at 30.8 µM] | activation [6] 26.1% [at 30.8 µM]

O=C(NCCC(=O)N(CCc1ccccc1)Cc1ccccc1)c1ccccc1Cl
inactive: Potency [1] | Potency [2] | activation [3] 0.223% [at 17.1 µM, percent relative to cAMP agonist control] | Potency [4] | activity change, negative = inhibition [5] -6.01% [at 30.8 µM] | activation [6] 7.42% [at 30.8 µM]

CCc1nc2c(OCc3ccc(C(=O)OC)cc3)cccn2c1N(C)C(=O)CC(C)C
inactive: Potency [1] | Potency [2] | Potency [3] | Potency [4] | Potency [5] | Potency [6]

COc1ccc(/C=C2\SC(=S)N(NS(=O)(=O)c3ccc(C)cc3)C2=O)c(OC)c1
active: Potency [1] 14.1 µM
inactive: Potency [2] | activation [3] 6.75% [at 17.1 µM, percent relative to cAMP agonist control] | Potency [4] | activity change, negative = inhibition [5] 7.67% [at 30.8 µM] | activation [6] 20% [at 30.8 µM]

Clc1c(Cl)c(Cl)c2n[nH]nc2c1Cl
active: Potency [1] 75.7 µM | Potency [4] 19 µM
inactive: Potency [2] | Potency [3] | Potency [5] | Potency [6]

CCCS(=O)(=O)N1CCC(C(=O)NCCN2CCCC2)CC1
inactive: Potency [1] | Potency [2] | activation [3] 10.1% [at 17.1 µM, percent relative to cAMP agonist control] | Potency [4] | activity change, negative = inhibition [5] -10.8% [at 30.8 µM] | activation [6] 25.6% [at 30.8 µM]

Cc1cn2c(=O)cc(COc3ccc(C(C)(C)C)cc3)nc2s1
inactive: Potency [1] | Potency [2] | Potency [3] | Potency [4] | Potency [5] | Potency [6]

COc1ccc(N2CCN(C(=O)c3cc(C)on3)CC2)cc1
inactive: Potency [1] | Potency [2] | Potency [3] | Potency [4] | Potency [5] | Potency [6]

CSc1nc(N2CCOCC2)c2c3c(sc2n1)CCCC3
inactive: Potency [1] | Potency [2] | Potency [3] | Potency [4] | Potency [5] | Potency [6]

Cc1cn(S(=O)(=O)c2ccccc2[N+](=O)[O-])cn1
inactive: Potency [1] | Potency [2] | activation [3] 0.773% [at 17.1 µM, percent relative to cAMP agonist control] | Potency [4] | activity change, negative = inhibition [5] -3.67% [at 30.8 µM] | activation [6] -4.19% [at 30.8 µM]

COc1cccc(C(NC(C)=O)c2nc(-c3csc4ccccc34)cs2)c1 (configuration not stated)
inactive: Potency [1] | Potency [2] | activation [3] 1.45% [at 17.1 µM, percent relative to cAMP agonist control] | Potency [4] | activity change, negative = inhibition [5] -22.7% [at 30.8 µM] | activation [6] 29.4% [at 30.8 µM]

C=C(C)[C@H]1CC=C(C)CC1
inactive: outcome [7] | outcome [8] | outcome [9] | outcome [10] | outcome [11] | outcome [12] | outcome [13] | outcome [14] | outcome [15] | outcome [16] | outcome [17] | max response [18] -0.263% | outcome [19] | outcome [20] | outcome [21] | outcome [22]
